Common to all, as to assay type: functional
Experiment [1] relates to Plasmodium falciparum. The experiment is described as follows: GSK_TCMDC: Inhibition of Plasmodium falciparum 3D7 in whole red blood cells, using parasite LDH activity as an index of growth. Test compounds present at 2uM.
Experiment [2] deals with Plasmodium falciparum. In words: GSK_TCMDC: Inhibition of Plasmodium falciparum Dd2 in whole red blood cells, using parasite LDH activity as an index of growth. Test compounds present at 2uM.
For another experiment, the system named is HepG2. In words: GSK_TCMDC: Percent inhibition of human HepG2 cell line. Test compounds present at 10uM.

The results in this text go back to ChEMBL document CHEMBL1157539, “Thousands of chemical starting points for antimalarial lead identification” (Nature, 2010).

As to `CN(CCCNc1ccc(C(=O)Nc2ccc(C(F)(F)F)cc2)cc1[N+](=O)[O-])Cc1ccccc1`, the Inhibition with Plasmodium falciparum [1] is on record as 100%; in the experiment with Plasmodium falciparum [2], 48%; with HepG2, 25%.

`Br.Oc1ccc(CCNCCCCCCNCCc2ccc(Cl)c3ccccc23)cc1O`: the Inhibition in the experiment with Plasmodium falciparum [1] amounted to 99%; with Plasmodium falciparum [2], 1%; in the experiment with HepG2, 22%.

As to `CCN(CCCN1CCCCC1)c1cc(C)nc(Nc2ccc(C)c(C)c2)n1.O=C(O)C(F)(F)F`, the Inhibition is 100% in the experiment with Plasmodium falciparum [1], 60% in the experiment on Plasmodium falciparum [2] and 30% with HepG2.

As for `O=C(/C=C/c1ccc(Cl)c(Cl)c1)NCCCCCN1CCC(C(=O)Nc2ccc(Cl)cc2)CC1`, the Inhibition with Plasmodium falciparum [1] was 100%; in the experiment on Plasmodium falciparum [2] it was 0%; in the experiment on HepG2, 42%.

Take `Cc1cc(N(C)C)nc(Nc2ccc(NC(=O)CCc3ccccc3)cc2)n1`: the figures for the Inhibition in the experiment with Plasmodium falciparum [1], with Plasmodium falciparum [2] and in the experiment with HepG2 were 100%, 84% and 20%, respectively.

On to `Cc1ccc(-c2cnc(N)c3cc(-c4ccnc(N)n4)ccc23)cc1`, for which the values for the Inhibition in the experiment with Plasmodium falciparum [1], in the experiment on Plasmodium falciparum [2] and in the experiment with HepG2 were 99%, 94% and 41%, respectively.

As for `Cc1nc2ccccc2c(=O)n1/N=C/c1ccccc1[N+](=O)[O-]`, the Inhibition with Plasmodium falciparum [1] came to 94%; in the experiment with Plasmodium falciparum [2] it was 26%; in the experiment on HepG2, 0%.

For `Cc1sc(NC(=O)c2ccc([N+](=O)[O-])cc2Cl)c(C(N)=O)c1C`, the figures for the Inhibition in the experiment with Plasmodium falciparum [1], in the experiment with Plasmodium falciparum [2] and with HepG2 were 94%, 2% and 2%, respectively.

Regarding `O=c1cc(NCCCN(Cc2cc3c(Cl)cc(Cl)cc3[nH]2)Cc2cc3c(Cl)cc(Cl)cc3[nH]2)[nH]c2ccccc12`, the Inhibition is given as 87% with Plasmodium falciparum [1], 80% in the experiment on Plasmodium falciparum [2] and 23% in the experiment on HepG2.

As for `N#Cc1cccc(NC(=O)Nc2ccc3c(c2)CN(Cc2c[nH]c4ncccc24)C3)c1`, the Inhibition was 99% with Plasmodium falciparum [1], 12% with Plasmodium falciparum [2] and 0% with HepG2.

As for `N=c1cc(C=Cc2ccc(O)cc2)[nH]c2ccccc12`, the Inhibition in the experiment on Plasmodium falciparum [1] is listed as 100%; with Plasmodium falciparum [2], 14%; in the experiment on HepG2, 15%.

Take `O=[N+]([O-])c1cccc(-c2nc(-c3ccc(Br)cc3)[nH]c2-c2ccc(Br)cc2)c1`: the Inhibition was found to be 99% in the experiment on Plasmodium falciparum [1], 44% in the experiment on Plasmodium falciparum [2] and 6% in the experiment on HepG2.

Turning to `Cc1cc(=NN=Cc2ccccc2F)c2cc(F)ccc2[nH]1`, the values for the Inhibition in the experiment on Plasmodium falciparum [1], in the experiment on Plasmodium falciparum [2] and in the experiment with HepG2 were 100%, 97% and 9%, respectively.

`Cc1ccc2c(Cc3cnc(N)nc3N)cc(C)c(N)c2n1.Cl`: the Inhibition in the experiment with Plasmodium falciparum [1] is recorded as 91%; in the experiment on Plasmodium falciparum [2] it was 92%; with HepG2 it was 0%.

For the molecule `COc1ccc2[nH]c(C)cc(=NN=Cc3cccc(Cl)c3)c2c1`, the Inhibition is listed as 100% in the experiment on Plasmodium falciparum [1], 100% with Plasmodium falciparum [2] and 13% with HepG2.

In the case of `CCN(CC)CCNc1ccnc2[nH]c3ccc([N+](=O)[O-])cc3c12`, the figures for the Inhibition in the experiment on Plasmodium falciparum [1], in the experiment on Plasmodium falciparum [2] and with HepG2 were 100%, 76% and 6%, respectively.

Regarding `CCOC(=O)c1ccc(-n2c(C)cc(C=C3SC(=Nc4ccccc4)N(C4CCCC4)C3=O)c2C)cc1`, the Inhibition in the experiment with Plasmodium falciparum [1] was found to be 98%; in the experiment with Plasmodium falciparum [2] it was 61%; with HepG2, 2%.

As to `Cc1nc2ccccc2c(O)c1[N+](=O)[O-]`, the Inhibition with Plasmodium falciparum [1] is 88%; with Plasmodium falciparum [2], 0%; in the experiment with HepG2, 5%.

Turning to `CCCN1CCN(CC(O)CNC(=O)Nc2ccc(Br)cc2)CC1.O=C(O)C(F)(F)F` (stereo not drawn), the Inhibition came out at 100% in the experiment on Plasmodium falciparum [1], 100% in the experiment with Plasmodium falciparum [2] and 10% in the experiment with HepG2.

On to `COc1cccc2cc(C(=O)N[C@@H](CC(C)C)C(=O)N[C@H](C=NN3CC(=O)NC3=O)CC(C)C)oc12`, for which the results for the Inhibition with Plasmodium falciparum [1], in the experiment with Plasmodium falciparum [2] and in the experiment with HepG2 were 86%, 64% and 3%, respectively.

Regarding `c1ccc(-c2n[nH]cc2Nc2ccnc3ccccc23)nc1`, the Inhibition in the experiment with Plasmodium falciparum [1] is on record as 100%; in the experiment on Plasmodium falciparum [2], 98%; in the experiment on HepG2, 36%.

In the case of `O=C(Nc1ccc(-c2nc3ccccc3[nH]2)cc1)C1CCN(Cc2ccccc2)CC1`, the Inhibition is 100% in the experiment on Plasmodium falciparum [1], 82% in the experiment with Plasmodium falciparum [2] and 12% in the experiment on HepG2.

Consider `CC(C)OCCCNC(=O)c1nc(-c2cccc(C(F)(F)F)c2)sc1C(C)C`, for which the Inhibition in the experiment on Plasmodium falciparum [1] was 94%; in the experiment with Plasmodium falciparum [2], 34%; with HepG2, 0%.

Take `O=C(c1cc(-c2ccccc2)n[nH]1)N1CCN(S(=O)(=O)c2ccc(Cl)s2)CC1`: the Inhibition in the experiment with Plasmodium falciparum [1] is given as 88%; in the experiment on Plasmodium falciparum [2], 81%; in the experiment on HepG2, 9%.

Turning to `Cc1csc(-c2nc(NCc3cccnc3)ncc2-c2ccsc2)n1`, the results for the Inhibition with Plasmodium falciparum [1], with Plasmodium falciparum [2] and with HepG2 were 87%, 74% and 0%, respectively.

For the molecule `O=CO.c1ccc(CCNc2ccnc(Nc3ccc4cn[nH]c4c3)n2)cc1`, the Inhibition with Plasmodium falciparum [1] is recorded as 100%; in the experiment on Plasmodium falciparum [2], 100%; with HepG2, 54%.

Turning to `COc1cc(Cc2cnc(N)nc2N)cc(OC)c1OC` [TRIMETHOPRIM], the Inhibition in the experiment on Plasmodium falciparum [1] is 88%; in the experiment with Plasmodium falciparum [2] it was 2%; in the experiment with HepG2 it was 0%.

In the case of `Cc1cc(CNCCCCCCNCc2cccc([N+](=O)[O-])c2)ccc1O`, the Inhibition with Plasmodium falciparum [1] worked out at 90%; in the experiment on Plasmodium falciparum [2], 0%; with HepG2 it was 13%.

For the molecule `CCCNCc1ccc(-c2ccc(CN(C(=O)c3nn(-c4ccccc4)nc3C)C3CC3)cc2)nc1.O=C(O)C(F)(F)F`, the Inhibition is 100% in the experiment on Plasmodium falciparum [1], 0% in the experiment with Plasmodium falciparum [2] and 23% with HepG2.

`COc1ccc(NC(=O)[C@H](CC(C)C)Nc2cc(C)nc(NCc3ccccc3C)n2)cc1.O=C(O)C(F)(F)F`: the Inhibition stood at 100% in the experiment with Plasmodium falciparum [1], 78% with Plasmodium falciparum [2] and 12% with HepG2.

Turning to `Cc1cc(C(=O)NC2CCN(Cc3ccccc3)CC2)ccc1-c1nc2cc(Cl)c(Cl)cc2[nH]1`, the Inhibition with Plasmodium falciparum [1] came to 96%; with Plasmodium falciparum [2], 32%; in the experiment on HepG2, 7%.

By Inhibition is commonly meant the percentage by which the read-out fell short of the control.
